Results as given in PubChem BioAssay (NCI).
About 83,000 compounds went through this panel and 20% of them were active in at least one assay; those are over-represented in the sample as a whole.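 Cells were grown in 96-well plates and exposed to the test compound at a single concentration for 48 hours; results are reported as percent growth, with values below 10 considered active.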 Activity calls are given as the source filed them.

system: MDA-MB-468 breast; test: NCI-60 one-dose screen, 48 h (100 = growth as untreated, 0 = no growth, -100 = all killed); settings: 10 µM unless noted

Compound | growth
Cc1cc(-c2ccc(Cl)cc2)n(Cc2nnc(SCC(=O)Nc3ccc(S(N)(=O)=O)cc3)n2-c2ccc([N+](=O)[O-])cc2)n1 | 78.6% (inactive)
N#C/C(=C\c1ccc(Cl)cc1Cl)C(N)=O | 96.3% (inactive)
COc1ccc(/C=C2\COc3ccc(O)cc3C2=O)cc1OC | 103% (inactive)
COc1ccc(C(C(=O)O)c2ccc(OC)cc2)cc1 | 113% (inactive)
O=C(NCO)c1ccccc1 | 110% (inactive)
CC/C(=C(\c1ccccc1)c1ccc(OCCNC)cc1)c1ccccc1 | -97.7% (active)
O=C1/C(=C/c2cccc(F)c2)CN(C(=O)C(Cl)Cl)C/C1=C\c1cccc(F)c1 | -47.4% (active)
CC1=C2C(=C[C@@](C)(COS(N)(=O)=O)[C@@H]2O)C(=O)[C@](C)(O)C12CC2 | -34% (active)
Cc1[nH]c(C(=O)Nc2ccccc2OC2CCNC2)c(Cl)c1Cl (stereo not given) | 53.8% (inactive)
COC(=O)/C=C\C(=O)OC | 112% (inactive)
NC(N)=Nc1ccc(S(=O)(=O)O)cc1 | 114% (inactive)
CC(C)(C)c1ccc(C(=O)Nc2sc3cc(O)ccc3c2C(N)=O)cc1 | 46.8% (inactive)
O=C(c1ccccc1)C(Br)C(Br)c1cccc([N+](=O)[O-])c1 (stereo not given) | -66.4% (active)
N#Cc1cnn(C(=O)c2nn(-c3ccc(Cl)cc3)cc2O)c1N | 32.1% (inactive)
CC(=O)O[C@H]1CC[C@@]2(C)[C@@H](CC[C@@H]3[C@@H]2CC[C@]2(C)C=C(C=O)C[C@@H]32)C1 | 111% (inactive)
CCc1cccc2c3c(sc12)C(c1ccc(F)cc1)C(C#N)=C(N)O3 (stereo not given) | 31.2% (inactive)
COCCNCC(O)Cn1c2ccc(Cl)cc2c2cc(Cl)ccc21 (stereo not given) | -43.9% (active)
COc1ccc(C2=C/C(=C\c3ccc(Cl)cc3)C(=O)N2/N=C/c2ccc(Cl)cc2)cc1 | 94.3% (inactive)
C=C[C@@H]1C[C@H](O)Cc2ccccc2N1 | 123% (inactive)
COc1ccc(Cn2nc3c(c2-c2cc(OC)c(OC)c(OC)c2)-c2oncc2CC3)cc1 | 27.8% (inactive)

Compound | growth
CCCCCCCCCNCCCCCCCCC | 22.5% (inactive)
Cl.Fc1c[c-]c(-c2ccccn2)c(F)c1.[Pt].c1ccc([PH+](CC[PH+](c2ccccc2)c2ccccc2)c2ccccc2)cc1 | -79.2% (active)
CCCCc1nc2c(N)nc3ccccc3c2n1Cc1cccc(CN)c1 | 27.3% (inactive)
CN(Cc1ccccc1)Cc1ccccc1 | 92.1% (inactive)
COc1cc(/C=N\NC(=O)CN2CCN(c3cc4c(cc3F)c(=O)c(C(=O)N/N=C/c3cc(OC)c(OC)c(OC)c3)cn4C3CC3)CC2)cc(OC)c1OC | -31.1% (active)
COc1cc2c(cc1OCCCN1Cc3ccc(OCCCCC(=O)N4CCC(CCN5CCCC5)CC4)cc3C1)N=C(N)C21CCCC1 | 17.4% (inactive)
COc1ccc(-c2nc3c(c(-c4ccccc4)nn3-c3ccccc3)c(-c3ccc(N4CCN(C)CC4)cc3)c2C#N)cc1 | 79.2% (inactive)
COC(=O)[C@]12CCC(C)(C)C[C@H]1C1=CC[C@@H]3[C@@]4(C)C/C(=C/c5cccnc5)C(=O)C(C)(C)[C@@H]4CC[C@@]3(C)[C@]1(C)CC2 | -22.5% [100 µM] (active)
O=[N+]([O-])c1ccc(NC(=S)NNC(=S)Nc2ccc(Br)cc2)cc1 | 82.5% (inactive)
O=C(Nc1ccc(-n2ccc3c(NC(=O)c4ccccc4)ncnc32)cc1)Nc1ccc(Cl)c(C(F)(F)F)c1 | -56.3% (active)
COC(=O)CCCNc1c(-c2c(O)c(O)cc3c(O)c(-c4c(C)cc5c(-c6nc7ccccn7c6NCCCC(=O)OC)c(O)c(O)cc5c4O)c(C)cc23)nc2ccccn12 | 26.9% (inactive)
CCNC(=O)Oc1ccc(/C(=C(/C)c2ccc(Cl)cc2)c2ccc(OCCN3CCCCCC3)cc2)cc1 | 4.44% (active)
CCCC1OC(c2ccc(C(C)C)cc2)OCC1CC (stereo not given) | 97.6% (inactive)
N#CCNc1ccc(C(=O)O)cc1 | 92.8% (inactive)
CN(C)c1nc2c(N)ncnc2n1C1OC(CO)C(O)C1O (stereo not given) | 102% (inactive)
O=S(=O)(NC1c2ccccc2C[C@H]1O)c1ccc(Cl)cc1Cl (stereo not given in full) | 85.7% (inactive)
O=C(CN1CCN(c2cc(=O)n(-c3ccccc3)c3ccccc23)CC1)Nc1ccc([N+](=O)[O-])cc1 | 62.1% (inactive)
C#C[C@]1(O)CC[C@H]2[C@@H]3CC=C4c5sc(Nc6ncccc6C)nc5CC[C@]4(C)[C@H]3CC[C@@]21C | -8.36% (active)
CN1CCN(c2ccc(C(=O)/C=C/c3cc(F)cc(C(F)(F)F)c3)cc2)CC1 | 31.5% (inactive)
COc1cc(C2C(C#N)=C(N)Oc3cc(O)ccc32)cc(OC)c1OC (stereo not given) | -16% (active)
